This excerpt belongs to a sample that is enriched for hits.
RE007 growth inh: less growth of the S. pombe RE007 Vpr strain; S. pombe RE007 Vpr strain, BacTiter-Glo ATP luminescence, 24 h; Potency, µM (highest dose often 92.2 µM), without a hit: top-dose activity change, negative = less growth, most hits filed as inhibitors; 360,000 tested, 0.21% active; AID 651644; active = well fitted falling curve with a large enough effect; inconclusive = small, poorly fitted or top-dose-only effect; inactive = no such curve, though single readings can be large or run the other way; also: potency is read from the fitted curve at half-maximal effect; % is scaled to controls: 0 for no effect and ±100 for the full control effect; nearly all actives have a fitted effect of over 50% in size
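Fission yeast strain RE007, carrying one chromosomally integrated HIV-1 vpr copy, was seeded at OD 0.01 in PMG+AL medium with 23 nL pinned compound. After 24 h at 30 °C and 99% humidity, viability was read by BacTiter-Glo luminescence.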
Cycloheximide cs: counter-screen for Shiga toxin inhibitors: cycloheximide protein synthesis inhibition; AID 2314; max response, %; cell reporter, cycloheximide protein synthesis inhibition counterscreen; 300,000 tested, 12% active; in the data active = max response mostly above about 13%, no sharp cut-off; inactive = mostly below about 14%; also: read at 38.3 µM for the half of the compounds with a filed dose; 0% is about no effect
LmPK inhibitor: inhibitors of Leishmania mexicana pyruvate kinase; Q27686; purified LmPK, Kinase-Glo ATP luminescence, 1 h; Potency, µM (doses to about 57.5 µM), for the others: at the top dose activity change, negative = inhibition, hits mostly inhibitors; 290,000 tested, 0.37% active; also: potency is read from the fitted curve at half-maximal effect; % is scaled to controls: 0 for no effect and ±100 for the full control effect
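Purified LmPK (0.1 nM) with 0.5 mM PEP and 0.1 mM ADP in imidazole buffer pH 7.2 with MgCl2/KCl, 1 h at room temperature. ATP formed was read by luciferase luminescence and normalized to no-enzyme and uninhibited controls.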
FBPA Giardia inh: blocks Giardia fructose-bisphosphate aldolase activity; purified Giardia FBPA; A8B2U2; Potency, µM (titrated, usually from 59.6 µM), without a hit: at the highest dose activity, negative = inhibition, actives largely listed as inhibitors; 290,000 tested, 0.71% active; also: potency is read from the fitted curve at half-maximal effect; % is scaled to controls: 0 for no effect and ±100 for the full control effect; nearly all actives have a fitted effect of over 55% in size
Target sequence (A8B2U2 whole entry, looked up): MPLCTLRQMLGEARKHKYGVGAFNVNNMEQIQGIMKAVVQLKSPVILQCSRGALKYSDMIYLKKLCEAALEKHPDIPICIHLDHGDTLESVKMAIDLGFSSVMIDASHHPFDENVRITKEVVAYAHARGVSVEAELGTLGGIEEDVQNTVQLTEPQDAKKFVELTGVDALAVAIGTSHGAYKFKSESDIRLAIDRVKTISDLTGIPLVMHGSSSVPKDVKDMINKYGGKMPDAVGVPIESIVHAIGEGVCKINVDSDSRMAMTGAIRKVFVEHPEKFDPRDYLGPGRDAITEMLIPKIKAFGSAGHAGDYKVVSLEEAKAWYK
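Giardia FBPA (40 nM reagent) was preincubated 10 min at RT with compound (up to 57.5 uM final), then substrate plus GAPDH/TPI/NAD/arsenate coupling system with diaphorase/resazurin was added; resorufin fluorescence (525/598 nm) was read after 20 min.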
Tb PYK inh: blocks Trypanosoma brucei pyruvate kinase | Q57TT1 | Potency, µM (top dose mostly 76.8 µM), for the others: at the top dose activity, negative = inhibition, usual class: inhibitors | TbPYK enzyme, Kinase-Glo Plus ATP luminescence, 45 min | AID 624173 | 410,000 tested, 0.12% active; also: potency is read from the fitted curve at half-maximal effect; % is scaled to controls: 0 for no effect and ±100 for the full control effect; nearly all actives have a fitted effect of over 50% in size
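Luminescent Kinase-Glo Plus end-point after 45 min room-temperature reaction of T. brucei pyruvate kinase started with 130 uM ADP (final). Buffer TEA 50 mM pH 7.2 with KCl, MgCl2, BSA, Tween-20; titration-based qHTS with fitted concentration-effect curves.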
Shiga toxin inh: inhibitors of Shiga toxin in Vero cells. 290,000 tested, 9.2% active. AID 2315. Vero cells, Shiga toxin protein synthesis inhibition reporter. inhibition, % at 38.7 µM; in the data active = inhibition mostly above about 28%, no sharp cut-off; inactive = mostly below about 43%; also: 0% is about no effect
Starred values were filed as active, the others as inactive; ? = inconclusive; nt = no result shown; [ ] = another dose, or the depositor's remark. Unless noted, calls follow the shape of the dose curve; as a rule, active = well fitted curve in the direction sought with a large enough effect; inconclusive = small, poorly fitted or top-dose-only effect, or another doubt; inactive = no such curve, though single readings can be large; an effect the other way counts as inactive or inconclusive.

SMILES	RE007 growth inh	Cycloheximide cs	LmPK inhibitor	FBPA Giardia inh	Tb PYK inh	Shiga toxin inh
C/C(=N/NC(=O)c1cc(C)[nH]n1)c1ccco1	9%	27*	-20%	-1%	6%	42*
O=C(NCc1cccc(F)c1)c1ccc2nc(N3CCCCC3)sc2c1	nt	nt	nt	nt	-3%	nt
O=c1c2cc(NC(=S)NC3CCCC3)ccc2nc2n1CCCCC2	1%	30*	3%	-1%	6%	38
COc1ccc(/C(N)=N/OC(=O)Cc2ccccc2[N+](=O)[O-])cc1	1%	31*	-3%	0%	4%	40
CCOC(=O)c1nnc2c(-c3ccc(F)cc3)c(C)nn2c1N	nt	nt	nt	nt	-7%	nt
Cc1nc2sc(C(=O)N(C)c3ccccc3)c(NC(=O)c3ccccc3Cl)c2c(C)c1C	nt	nt	nt	nt	-1%	nt
Fc1ccccc1N1CCN(c2cnc3ccccc3n2)CC1	?	56*	-3%	-8%	3%	82*
Cc1nn(-c2ccc(F)cc2)c(Cl)c1/C=N/NC(=O)c1cccs1	nt	30*	4%	5%	-1%	59*
NNC(=O)c1cccc(COc2ccc3c(c2)CCC3)c1	-6%	206*	-1%	-3%	-1%	196*
CCOC(=O)CC(=O)CSc1nnc(Cn2c(=O)sc3ccccc32)n1C	-2%	-3	-3%	2%	-5%	-17
COc1ccc(S(=O)(=O)c2c(C(=O)c3ccc(C)c(C)c3)cnc3ccc(C)cc23)cc1	nt	nt	nt	nt	0%	nt
CCc1nc(Nc2ccc(N3CCN(C(C)=O)CC3)cc2)c2oc3ccccc3c2n1	-5%	18*	-1%	-10%	-9%	-4
O=C(c1cc(-c2ccccc2O)on1)N1CCOCC1	-9%	31*	-13%	4%	-4%	80*
COCCn1c(C)cc(C(=O)CSc2nc3ccccc3s2)c1C	2%	80*	-3%	-7%	0%	20
O=C(O)CNC(=O)[C@@H](CS)Cc1ccccc1	nt	nt	nt	10%[21.7 µM]	nt	nt
CCc1cccc(NC(=O)c2sc3nc[nH]c(=O)c3c2C)c1	nt	nt	nt	nt	1%	nt
Cn1cc(Br)c(C(=O)Nc2nccs2)n1	2%	27*	-1%	-11%	-17%	43*
O=C(Cn1cc(SCc2cccc(Cl)c2)c2ccccc21)N1CCOCC1	28%	48*	-5%	-18%	-11%	27
O=C(Cc1ccccc1[N+](=O)[O-])OCc1cccc([N+](=O)[O-])c1	nt	32*	-2%	nt	nt	92*
O=C(Nc1c[nH]c2c(Cl)cccc2c1=O)N1CCN(c2ccccn2)CC1	-1%	16*	4%	7%	3%	28
Cc1cc(C)cc(N(CC(=O)NCc2ccco2)C(=O)CCC(=O)Nc2ccccn2)c1	-19%	12	0%	12%	-7%	8
O=Cc1ccccc1OCCCOc1cccc2cccnc12	-2%	24*	-4%	-12%	-20%	56*
Cc1cc(C)cc(-n2ncc3c2CCCC3NC(=O)c2csnn2)c1 (stereo unspecified)	6%	14	-6%	8%	2%	22*
O=C(Nc1ccc(N2CCCCC2)cc1)c1ccc2ccccc2n1	-17%	29*	7%	-17%	-2%	78*
C/C(=N\NC(=O)c1c(Br)c(C)nn1C)c1ccc(NC(=O)c2ccoc2C)cc1	-5%	44*	-9%	2%	0%	40*
SMILES	RE007 growth inh	Cycloheximide cs	LmPK inhibitor	FBPA Giardia inh	Tb PYK inh	Shiga toxin inh
CCCCc1ccc(-n2nc3cc(C)c(NC(=O)c4ccc(C#N)cc4F)cc3n2)cc1	nt	nt	nt	nt	0%	nt
CC1=NN(c2ccccc2)C(=O)/C1=C\N(O)c1ccccc1	-4%	13*	0%	-21%	-8%	38
COc1cccc(/C=N/NC(=O)C(=O)N/N=C/c2cccc(OC)c2O)c1O	5%	9	-2%	13%	2%	-9
O=C(NC(=S)N(Cc1ccccc1)c1ccccn1)C1CC1	-5%	13*	-2%	-19%	0%	4
CNC(=O)Nc1ccc2snnc2c1	-9%	0	11%	-4%	-3%	30
CCc1ccc(-n2c(=O)c3c4c(sc3n(CC(=O)N3CCCCC3CC)c2=O)CCC4)cc1 (stereo unspecified)	nt	nt	nt	nt	0%	nt
C/C(=N/NC(=O)COc1cc(C)ccc1C(C)C)C(=O)O	12%	-2	0%	?	4%	21
COC(=O)c1ccc(NC(=O)CCOc2ccccc2)cc1	-25%	22*	-4%	3%	3%	37
CCc1ccc2oc(-c3cc(NC(=O)C(C)C)cc(C)c3O)nc2c1	nt	nt	nt	nt	0%	nt
Cc1ccc(C(=O)CCNc2ccc(Br)cc2)o1	-29%	27*	-3%	2%	1%	62*
Cc1cc(C)n(-c2nc3ccccc3nc2Nc2cccc(C(F)(F)F)c2)n1	nt	nt	nt	nt	0%	nt
Cc1cc(C)cc(N(CC(=O)Nc2c(C)cc(C)cc2C)S(=O)(=O)c2c(C)nn(C)c2C)c1	nt	nt	nt	nt	1%	nt
C[C@H]1[C@H](NC(=O)/C(=N/OC(C)(C)C(=O)O)c2csc(N)n2)C(=O)N1S(=O)(=O)O (stereo in doubt)	nt	nt	nt	-9%[21.7 µM]	0%[33.2 µM]	nt
CCc1ccc(NC(=O)NCc2ccc3c(c2)OCO3)cc1	8%	13	1%	1%	1%	7
Cc1c(NS(=O)(=O)c2ccc(Br)cc2)c(=O)n(-c2ccccc2)n1C	2%	17*	2%	0%	-2%	18
Cc1cccc(OCc2ccc(-c3nc(C#N)c(NCCN(C)C)o3)o2)c1	nt	nt	nt	nt	18%	nt
O=C(NCCCc1ccccc1)c1ccc(F)cc1	52%	34*	-4%	7%	3%	55*
CC(C)c1nc2ccc(NC(=O)C3CCCCC3)cc2[nH]1	3%	6	0%	-4%	-10%	19
Cc1cccc(-c2noc(CCC(=O)NCc3ccco3)n2)c1	-2%	7	3%	4%	3%	17
Cc1ccc(-c2cn3c(=S)[nH]nc3s2)cc1	4%	-2	2.2µM*	-9%	?	-9
Cc1ccc(/C=C/C(=O)NCCc2cccc(Cl)c2)o1	10%	29*	2%	3%	16µM*	nt
COc1ccc(-c2noc(CSc3nnc(Cc4ccccc4)n3-c3cccc(C)c3)n2)cc1	nt	nt	nt	nt	-5%	nt
O=C(c1ccc(CS(=O)c2ccc(F)cc2)o1)N1CCN(C2CCCCC2)CC1 (stereo unspecified)	-2%	-5	0%	14%	3%	-4
Cc1c(-c2ccccc2)n(-c2ccc(Cl)cc2)c2nc3c(c(=O)n(C)c(=O)n3C)n12	nt	nt	nt	nt	4%	nt
O=C(CCNS(=O)(=O)c1ccc2c(c1)CCCC(=O)N2)Nc1cccc(Cl)c1	nt	nt	nt	nt	-5%	nt
O=[N+]([O-])c1cccc(N/N=C/c2cc([N+](=O)[O-])ccc2O)c1	69%	28*	0%	1%	3%	49*
